Data taken from publication PMC5540273 (PLoS ONE, 2017).

What was measured:
Conditions in all cases: concentration: 1 μM, replicates: in singlicate; n = 1
GRK4 = tested on: GRK4
GRK7 = tested on: GRK7
GSK3A = tested on: GSK3A
GSK3B = tested on: GSK3B
HASPIN = tested on: T1, HASPIN
T1 construct: gene GSG2

HCK = tested on: HCK
HIPK1 = tested on: HIPK1
HIPK2 = tested on: HIPK2
HIPK3 = tested on: HIPK3
HIPK4 = tested on: HIPK4
HPK1 = tested on: HPK1
HUNK = tested on: HUNK
ICK = tested on: ICK
IGF1R = tested on: IGF1R
IKK-alpha = tested on: T2, IKK-alpha
T2 construct: gene CHUK

IKK-beta = tested on: T3, IKK-beta
T3 construct: gene IKBKB

IKK-epsilon = tested on: T4, IKK-epsilon
T4 construct: gene IKBKE

INSRR = tested on: INSRR
INSR = tested on: INSR
IRAK1 = tested on: IRAK1
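Further: KINOMEscan kinase panel screen.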

Row | Structure (SMILES) | %Inh (GRK4) | %Inh (GRK7) | %Inh (GSK3A) | %Inh (GSK3B) | %Inh (HASPIN) | %Inh (HCK) | %Inh (HIPK1) | %Inh (HIPK2) | %Inh (HIPK3) | %Inh (HIPK4) | %Inh (HPK1) | %Inh (HUNK) | %Inh (ICK) | %Inh (IGF1R) | %Inh (IKK-alpha) | %Inh (IKK-beta) | %Inh (IKK-epsilon) | %Inh (INSRR) | %Inh (INSR) | %Inh (IRAK1)
1 | Cn1cc(-c2ccc3c(c2)CCN3C(=O)Cc2ccccc2Cl)c2c(N)ncnc21 [GSK2608885] | 0% | 0% | 0% | 9% | 0% | 99.4% | 0% | 0% | 14% | 36% | 64% | 7% | 5% | 95.5% | 0% | 0% | 37% | 90.5% | 48% | 0%
2 | c1ccc(-c2n[nH]cc2-c2ccnc3ccccc23)nc1 [GW271431] | 0% | 23% | 15% | 17% | 10% | 0% | 15% | 0% | 26% | 0% | 27% | 4% | 0% | 12% | 0% | 0% | 22% | 1% | 6% | 6%
3 | O=c1cc(N2CCOCC2)nc2n(Cc3cccc4ccccc34)ccn12 [GSK2333389] | 0% | 0% | 9% | 10% | 0% | 0% | 0% | 0% | 21% | 5% | 5% | 0% | 0% | 4% | 29% | 17% | 0% | 0% | 0% | 13%
4 | Cn1ccc2ncnc(Oc3ccc(NC(=O)Nc4ccncc4)c(Cl)c3)c21 | 19% | 0% | 29% | 0% | 28% | 0% | 17% | 0% | 0% | 0% | 0% | 0% | 0% | 0% | 14% | 16% | 0% | 0% | 11% | 8%
5 | CSc1ccc(-c2cc3ncnc(SCC(=O)O)c3s2)cc1 | 0% | 2% | 0% | 0% | 0% | 33% | 55% | 52% | 33% | 22% | 0% | 0% | 0% | 2% | 6% | 0% | 0% | 11% | 0% | 28%
6 | Cc1cn2c(=O)cc(N3CCOCC3)nc2n1Cc1cccc(Cl)c1Cl [GSK2334006] | 0% | 0% | 11% | 13% | 11% | 16% | 0% | 0% | 18% | 6% | 30% | 9% | 12% | 0% | 7% | 18% | 3% | 28% | 0% | 0%
7 | COc1ccc(S(=O)(=O)NC2CCN(c3cc(C)nc(Nc4cccc(C#N)c4)n3)CC2)cc1.O=C(O)C(F)(F)F [GSK1653539] | 0% | 0% | 6% | 0% | 22% | 0% | 0% | 0% | 4% | 0% | 38% | 2% | 0% | 0% | 0% | 0% | 49% | 0% | 0% | 0%
8 | CN1c2ccc(CNc3ccc(F)cc3)cc2-c2c(cnn2C)S1(=O)=O | 0% | 0% | 22% | 0% | 33% | 4% | 35% | 0% | 0% | 0% | 17% | 34% | 0% | 0% | 0% | 0% | 0% | 0% | 0% | 0%
9 | CC(=O)Nc1ccc(COc2ccc(Nc3ccnc4cc(-c5ccccn5)ccc34)cc2)cc1.Cl [GW440148] | 0% | 0% | 34% | 12% | 13% | 52% | 0% | 0% | 12% | 7% | 10% | 22% | 0% | 0% | 0% | 4% | 21% | 0% | 12% | 0%
10 | Nc1nc(-c2ccc3c(N)n[nH]c3c2)cc(N2CCCC2)n1 [GSK2227430] | 0% | 0% | 0% | 0% | 0% | 0% | 5% | 0% | 0% | 0% | 39% | 0% | 0% | 0% | 0% | 0% | 40% | 0% | 0% | 0%
11 | COc1cc2c(cc1OC[C@@H](O)CO)ncc1c3ccc(C#N)cc3[nH]c21 | 73% | 5% | 0% | 0% | 91.2% | 4% | 94.4% | 98% | 94.2% | 47% | 0% | 0% | 0% | 0% | 51% | 35% | 40% | 0% | 0% | 97.2%
12 | CNc1ncnc2[nH]ncc12 [SKF-18355] | 4% | 0% | 0% | 25% | 44% | 16% | 42% | 0% | 12% | 0% | 0% | 34% | 0% | 0% | 0% | 0% | 0% | 0% | 7% | 9%
13 | Cc1c2ccc(N(C)c3ccnc(Nc4cccc(S(N)(=O)=O)c4)n3)cc2nn1Cc1ccccc1.Cl.Cl [GW787226] | 21% | 0% | 0% | 0% | 0% | 91.7% | 23% | 0% | 0% | 0% | 76% | 30% | 0% | 34% | 0% | 0% | 2% | 58% | 25% | 0%
14 | O=C(c1ccc(-c2cc(-c3c[nH]nc3-c3ccccn3)ccn2)cc1)N1CCOCC1 [GW812171] | 14% | 0% | 8% | 7% | 0% | 36% | 36% | 0% | 6% | 7% | 0% | 33% | 0% | 0% | 46% | 0% | 0% | 0% | 21% | 14%
15 | CC(C)Oc1ccc2c(-c3ccnc(Nc4ccc(N5CCN(C)CC5)cc4)n3)cnn2n1 [GW696155] | 84% | 0% | 0% | 6% | 70% | 0% | 97.2% | 98.7% | 98.5% | 83% | 54% | 0% | 49% | 0% | 100% | 100% | 54% | 0% | 21% | 99.9%
